Data from PubChem BioAssay (Tox21).
Records with an inconclusive call do not appear. A call without a number means that no potency is given here. The source holds several records for some structures; these can differ, active in one and inactive in another. Calls of active or inactive are those of the source. The call rests on the fitted dose curve.

Assay: qHTS assay to identify small molecule agonists of the hypoxia (HIF-1) signaling pathway - cell viability counter screen (AID 1224844); further: nearly all actives have a fitted effect of over 50% in size
Conditions: HRE-bla ME-180 viability, CellTiter-Glo luminescence, 17 h; series mostly up to 76.8 µM
Text: National Center for Advancing Translational Sciences [NCATS]
NIH Chemical Genomics Center [NCGC]
U.S. Environmental Protection Agency [EPA]
National Institutes of Environmental Health Sciences [NIEHS]
National Toxicology Program [NTP]
U.S. Food and Drug Administration [FDA]
Hypoxia-inducible factor-1 (HIF-1) is the major hypoxia-regulated transcription factor that controls cellular responses to low oxygen concentration. HIF-1 is composed of two subunits: hypoxia responsive HIF-1-alpha and constitutively expressed HIF-1-beta, which is also known as aryl hydrocarbon receptor nuclear translocator. During hypoxic conditions, HIF-1-alpha heterodimerizes with HIF-1-beta and translocates into the nucleus where the HIF-1 complex binds to the hypoxia-response element (HRE) and activates expression of target genes such as VEGF (vascular endothelial growth factor). The HIF-1 pathway is essential to normal growth and development, and is involved in the pathophysiology of cancer, inflammation, and ischemia.
Using a beta-lactamase reporter-gene under control of the hypoxia response element, a cell-based assay [CellSensor(TM) HRE-bla ME-180 from Life Technologies, Carlsbad, CA] was used to measure hypoxia-induced signaling. Tox21 10K library compounds were measured for their ability to induce the reporter gene activity. The cytotoxicity of the Tox21 compound library against HRE-bla ME-180 cell line was tested in parallel by measuring cell viability using CellTiter-Glo assay (Promega, Madison, WI) in the same assay wells.
Tox21 Assay Protocol Summary:
HRE-bla ME-180 cells were dispensed at 2,000 cells per well in 6 uL of assay medium containing 0.5% dialyzed FBS into black wall/clear-bottom 1536-well plates using a Multidrop Combi (Thermo Scientific, Waltham, MA) dispenser. After the assay plates were incubated at 37C and 5% CO2 for 5 hrs, 23 nL of compounds dissolved in DMSO, positive controls or DMSO only was transferred to each well of the assay plate using a Pintool station (Kalypsys, San Diego, CA). The assay plates were incubated at 37C and 5% CO2 for 17 hrs. One uL of LiveBLAzerTM B/G FRET substrate (CCF4-AM) (Life Technologies) was added to each well using a Flying Reagent Dispenser (FRD, Aurora Discovery, San Diego, CA). After 2 hr incubation at room temperature, fluorescence intensity (405 nm excitation, 460 nm and 530 nm emissions) was measured using an Envision plate reader (PerkinElmer, Shelton, CT). For cytotoxicity, 4 ul/well of CellTiter-Glo reagent was added into the assay plates using an FRD. After 30 min incubation at room temperature, the luminescence intensity was measured using a ViewLux plate reader (PerkinElmer).
Potency means the concentration at half of the fitted maximal effect.

Question: For `CC1(C)NC(=O)N(c2ccc([N+](=O)[O-])c(C(F)(F)F)c2)C1=O`, which Potency is on record?
Answer: inactive

Question: With `CCCOCCO` as the compound, how does the Potency read?
Answer: inactive

Question: With `CC/C(=C(/CC)c1ccc(O)cc1)c1ccc(O)cc1` as the compound, how does the Potency read?
Answer: inactive

Question: Which Potency does the source give for `Cc1ccc([N+](=O)[O-])c(C)c1` here?
Answer: 4.37 µM (active) and inactive

Question: Which Potency does the source give for `Cc1ccc(C)c(O)c1` here?
Answer: inactive

Question: With `OC[C@H]1O[C@@H]2O[C@H]3[C@H](O)[C@@H](O)[C@@H](O[C@H]4[C@H](O)[C@@H](O)[C@@H](O[C@H]5[C@H](O)[C@@H](O)[C@@H](O[C@H]6[C@H](O)[C@@H](O)[C@@H](O[C@H]7[C@H](O)[C@@H](O)[C@@H](O[C@H]1[C@H](O)[C@H]2O)O[C@@H]7CO)O[C@@H]6CO)O[C@@H]5CO)O[C@@H]4CO)O[C@@H]3CO` as the compound, how does the Potency read?
Answer: inactive

Question: Which Potency does the source give for `COc1cc([C@H]2Oc3cc([C@H]4Oc5cc(O)cc(O)c5C(=O)[C@@H]4O)ccc3O[C@@H]2CO)ccc1O` here?
Answer: inactive

Question: With `CC(C)(C)c1cccc(C(C)(C)C)c1O` as the compound, how does the Potency read?
Answer: 53.7 µM (active) and inactive

Question: Which Potency does the source give for `COC(=O)C(C)Oc1ccc(Oc2ncc(C(F)(F)F)cc2Cl)cc1` (stereo not given) here?
Answer: inactive

Question: For `COc1ccc(-c2coc3cc(O)cc(O)c3c2=O)cc1`, which Potency is on record?
Answer: inactive

Question: With `CC(=O)O[C@]1(C(C)=O)CC[C@H]2[C@@H]3C=C(Cl)C4=CC(=O)CC[C@]4(C)[C@H]3CC[C@@]21C` as the compound, how does the Potency read?
Answer: inactive

Question: With `CC[C@]12CCCN3CCc4c(n(c5ccccc45)[C@@](O)(C(=O)OC)C1)[C@@H]32` as the compound, how does the Potency read?
Answer: inactive

Question: Which Potency does the source give for `CC(=O)Oc1c(C)c(C)c2c(c1C)CC[C@@](C)(CCC[C@H](C)CCC[C@H](C)CCCC(C)C)O2` here?
Answer: inactive

Question: Which Potency does the source give for `Cc1cccc(Nc2ccccc2C(=O)O)c1C` here?
Answer: inactive

Question: For `O=C1OC2(c3ccccc31)c1cc(I)c(O)c(I)c1Oc1c2cc(I)c(O)c1I`, which Potency is on record?
Answer: inactive

Question: Which Potency does the source give for `CCO[Si](CCCNC(N)=O)(OCC)OCC` here?
Answer: inactive

Question: For `[O-]/[N+](=N\O)c1ccccc1`, which Potency is on record?
Answer: inactive

Question: Which Potency does the source give for `CCOC(=O)C(C)Oc1ccc(Oc2cnc3cc(Cl)ccc3n2)cc1` (stereo not given) here?
Answer: inactive

Question: For `Brc1nc2ccccc2s1`, which Potency is on record?
Answer: inactive

Question: For `c1ccc2c(c1)ccc1cc3c(ccc4ccccc43)cc12`, which Potency is on record?
Answer: inactive

Question: Which Potency does the source give for `FC(F)(F)C(Cl)Br` (stereo not given) here?
Answer: inactive

Question: Which Potency does the source give for `Cc1ccc(S(=O)(=O)O)cc1C` here?
Answer: inactive

Question: Which Potency does the source give for `CC/C=C\C/C=C\C/C=C\CCCCCCCC(=O)O` here?
Answer: inactive

Question: With `Nc1ccc(N)c(Cl)c1` as the compound, how does the Potency read?
Answer: inactive

Question: Which Potency does the source give for `C[C@]12CC[C@@H]3c4ccc(O)cc4CC[C@H]3[C@@H]1CC[C@H]2O` here?
Answer: inactive

Question: Which Potency does the source give for `CN(C)C` here?
Answer: inactive

Question: For `CN(C)CCCN1c2ccccc2Sc2ccc(Cl)cc21`, which Potency is on record?
Answer: 49 µM (active)

Question: Which Potency does the source give for `Cc1ccc2c(c1)C(=O)OC2=O` here?
Answer: inactive

Question: For `CCCN1C=CN(C)C1`, which Potency is on record?
Answer: inactive

Question: For `C=CC(C)(O)CCC=C(C)C` (stereo not given), which Potency is on record?
Answer: inactive

Question: With `CNC[C@H](O)c1ccc(O)c(O)c1` as the compound, how does the Potency read?
Answer: inactive

Question: With `CC(=O)Nc1ccc2c(c1)Cc1cc(NC(C)=O)ccc1-2` as the compound, how does the Potency read?
Answer: inactive

Question: With `CCCCCCOCCOCCO` as the compound, how does the Potency read?
Answer: inactive

Question: With `CC(C)[C@@H]1CC[C@@H](C)CC1=O` as the compound, how does the Potency read?
Answer: inactive

Question: Which Potency does the source give for `ClC/C=C/CCl` here?
Answer: inactive

Question: Which Potency does the source give for `Clc1ccc(Sc2cc(Cl)c(Cl)cc2Cl)cc1` here?
Answer: inactive

Question: For `C=C[C@H]1CN2CC[C@H]1C[C@@H]2[C@@H](O)c1ccnc2ccc(OC)cc12`, which Potency is on record?
Answer: inactive

Question: For `c1ccc2c(c1)ccc1ncccc12`, which Potency is on record?
Answer: inactive

Question: With `C=CN1CCCC1=O` as the compound, how does the Potency read?
Answer: inactive

Question: With `Cc1ccc(/C(=C\CN2CCCC2)c2ccccn2)cc1` as the compound, how does the Potency read?
Answer: inactive
